Hits are enriched below; roughly 14% of the tested compounds scored in any of these assays.
LmPK inhibitor: qHTS Assay for Inhibitors of Leishmania Mexicana Pyruvate Kinase (LmPK) | AID 1721, 2009 | Potency, µM (doses to about 57.5 µM), inactives show top-dose activity change, negative = inhibition, usual class: inhibitors | 0.37% of 290,000 active | Q27686 | purified LmPK, Kinase-Glo ATP luminescence, 1 h; also: potency is read from the fitted curve at half-maximal effect; % is scaled to controls: 0 for no effect and ±100 for the full control effect
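ATP generated from ADP (0.1 mM) and PEP (0.5 mM) by 0.1 nM LmPK over 1 h at room temperature (pH 7.2 imidazole buffer) was detected by coupled luciferase luminescence. Values were normalized to uninhibited and no-enzyme wells.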
FBPA Giardia inh: qHTS Assay for Inhibitors of Fructose-1,6-bisphosphate Aldolase from Giardia Lamblia; AID 2451, 2010; Potency, µM (series often up to 59.6 µM), for inactives: at the top dose activity, negative = inhibition, usual class: inhibitors; purified Giardia FBPA; A8B2U2; 0.71% of 290,000 active; also: potency is read from the fitted curve at half-maximal effect; % is scaled to controls: 0 for no effect and ±100 for the full control effect; nearly all actives have a fitted effect of over 55% in size
Target sequence (A8B2U2 whole entry, looked up): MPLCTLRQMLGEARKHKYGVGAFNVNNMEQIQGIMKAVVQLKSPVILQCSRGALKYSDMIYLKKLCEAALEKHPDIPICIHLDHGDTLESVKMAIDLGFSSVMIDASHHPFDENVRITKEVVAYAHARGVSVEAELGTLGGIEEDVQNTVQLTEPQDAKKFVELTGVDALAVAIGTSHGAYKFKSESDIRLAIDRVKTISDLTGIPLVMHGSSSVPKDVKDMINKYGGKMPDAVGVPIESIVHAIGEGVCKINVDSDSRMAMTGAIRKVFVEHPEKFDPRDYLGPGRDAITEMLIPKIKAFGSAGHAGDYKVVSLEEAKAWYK
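40 nM FBPA preincubated 10 min at RT with compound (up to 57.5 uM final), then substrate plus GAPDH/TPI/NAD/arsenate coupling and diaphorase/resazurin added. Fluorescence read after 20 min at RT, 525/598 nm.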
Shiga inhibitor: A qHTS for Small Molecule Inhibitors of Shiga Toxin; Vero cells, Shiga toxin protein synthesis inhibition reporter; inhibition, % at 38.7 µM; 9.2% of 290,000 active; AID 2315, 2010; in the data active = inhibition mostly above about 28%, no sharp cut-off; inactive = mostly below about 43%; also: 0% is about no effect
Cycloheximide cs: Cycloheximide Counterscreen for Small Molecule Inhibitors of Shiga Toxin | cell reporter, cycloheximide protein synthesis inhibition counterscreen | max response, % | 12% of 300,000 active; in the data active = max response mostly above about 13%, no sharp cut-off; inactive = mostly below about 14%; also: read at 38.3 µM for the half of the compounds with a filed dose; 0% is about no effect
NS1 function inh: qHTS Assay for Inhibitors of Influenza NS1 Protein Function | Potency, µM (titrated, usually from 46.1 µM), inactives show at the highest dose activity, positive = more growth | 0.4% of 270,000 active; calls by dose curve; also: potency is read from the fitted curve at half-maximal effect; actives are rising curves; nearly all actives have a fitted effect of over 50% in size
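OD600 was taken as the measure of yeast growth restored by compound in an NS1-expressing S. cerevisiae strain. Cells had been washed out of glucose medium and diluted 1:100 into galactose -URA medium, pH 6.0.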
The depositor's hits bear a star; ? = inconclusive; . = no result given; + = active, no number; [ ] = another dose, or the depositor's remark. Unless noted, calls follow the shape of the dose curve; as a rule, active = well fitted curve in the direction sought with a large enough effect; inconclusive = small, poorly fitted or top-dose-only effect, or another doubt; inactive = no such curve, though single readings can be large; an effect the other way counts as inactive or inconclusive.

SMILES	LmPK inhibitor	FBPA Giardia inh	Shiga inhibitor	Cycloheximide cs	NS1 function inh
O=C(NCCc1ccccc1)c1nc2nc(-c3cccs3)cc(C(F)(F)F)n2n1	0%	-2%	+	41*	-2%
CCN(CC)S(=O)(=O)c1ccc(C(=O)NCc2ccc3c(c2)cc(C)n3C)cc1	5%	-3%	9	-2	?
O=C(Nc1ccc2c(c1)OCCO2)C1CCCN(S(=O)(=O)c2cccs2)C1 (centres undefined)	7%	-10%	-7	-2	-7%
COC(=O)c1sc(NC(=O)COc2ccccc2C)nc1C	1%	0%	56	21*	.
O=S(=O)(c1ccc(-c2nnc(SCc3ccccc3)o2)cc1)N1CCCC1	0%	13%	35	-3	-2%
CC(C)n1nnnc1SCC(=O)NCc1ccc2c(c1)OCO2	3%	.	-2	7	1%
Cc1cccc(NC(=S)NNC(=O)c2csc3c2CCCC3)c1	-3%	19%	26	29*	-63%
O=C(Nc1nc2cc3c(cc2s1)OCCO3)c1cccc(N2C(=O)CCC2=O)c1	-2%	-9%	36*	21*	3%
O=C(NCC1CC1)c1ccccc1Cl	0%	0%	4	-2	6%
CCCc1cc(=O)oc2cc(OC3CCCCC3=O)ccc12 (centres undefined)	1%	8%	-2	13	-3%
O=C(c1ccco1)N1CCC[C@@]2(CCN(c3ncccn3)C2)C1	.	2%	.	.	.
Nc1c2c(nc3ccccc13)CCN(Cc1ccccc1)C2	-4%	-19%	5	15*	-3%
O=C1C(Cl)=C(Nc2ccccc2O)C(=O)N1c1ccccc1	-3%	-25%	67*	45*	-187%
O=C(O)C1CC(c2cccc(Br)c2)=NO1 (centres undefined)	-4%	12%	-4	-4	-2%
Cn1c([N+](=O)[O-])cnc1CN1CCN(CCO)CC1	.	.	.	.	-2%
Cc1nc(C(=O)N2CCc3c([nH]c4ccccc34)C2c2ccccn2)cs1 (centres undefined)	5%	-2%	80*	5	5%
O=C(O)CCCCCNC(=O)CSc1nnc(-c2ccco2)n1-c1ccccc1	-4%	6%	-7	-1	8%
CC(=O)Nc1nc(-c2cccs2)cs1	-9%	-9%	40	23*	-65%
CC(C)N=C1NN=C(c2ccc(Cl)c(Cl)c2)CS1	6%	2%	102*	38*	.
Cc1ccccc1OCc1nc2ccccc2n1C	-7%	11%	.	32*	-74%
Cc1nc2c([nH]c3ccccc32)c(=O)n1N	-14%	-1%	88	28*	.
CCCC(=O)Nc1cccc(NC(=O)c2ccc3c(c2)OCO3)c1	-19%	-6%	38	13	-11%
CCc1ccccc1N(CC(=O)NC(C)(C)C)C(=O)CCC(=O)Nc1ccccn1	5%	-2%	28	-2	6%
CC(=O)OCC(=O)c1ccc2ccn(C(C)=O)c2c1	-2%	-6%	32	25*	-6%
CC(=O)Nc1ccc(NC(=O)c2oc3cc(C)c(C)cc3c2C)cc1	3%	5%	-3	-2	-9%
SMILES	LmPK inhibitor	FBPA Giardia inh	Shiga inhibitor	Cycloheximide cs	NS1 function inh
CC(=O)c1cc(C#N)c(SCc2ccc(F)cc2)nc1C	6%	1%	74	6	5%
CC1=NN(c2ccccc2)C(=O)C1N=Nc1ccc(C)cc1 (centres undefined)	9%	2%	25	17	.
Cc1ccc2nc(CSc3nc(C)ccc3C#N)[nH]c2c1	5%	-16%	21	17*	-95%
CC(C)(C)C(=O)NNC(=O)C1CC1(c1ccccc1)c1ccccc1 (centres undefined)	0%	18%	10	-3	-3%
C[C@H](NC(=O)Cc1ccccc1)C(=O)N1CCC2(CC1)NCCc1[nH]cnc12	6%	.	-6	-3	-1%
COc1cccc(OCc2cc(C(=O)N3CCN(C(C)=O)CC3)no2)c1	-11%	.	104*	60*	10%
O=C(O)C(Cc1cccs1)C(=O)O	.	.	.	.	-3%
CCn1c(SCC(=O)NC2CCCC2)nnc1-c1ccccn1	0%	1%	14	0	9%
Cc1nc2nc(C)c(NS(=O)(=O)c3ccc(C4CCCCC4)cc3)c(=O)n2[nH]1	0%	-10%	-8	-4	10%
O=C(Oc1ccc(/C=N/O)cc1)c1ccccc1	-2%	-2%	58	23*	-96%
CCOC(=O)c1c(C)c(C(=O)NCc2cccnc2)c(C)n1C	3%	4%	9	8	-13%
O=C(Cc1ccc(Br)cc1)Nc1cccc(Cl)c1	-1%	-2%	22	21*	.
O=C(Nc1ccccc1)N1CCC(=S)Nc2ccccc21	-4%	-1%	-4	1	10%
c1cnc(SCCOc2ccc3c(c2)CCC3)nc1	-2%	-2%	75*	36*	-6%
CCN1C(=O)/C(=C\C=C\c2ccccc2[N+](=O)[O-])SC1=S	-1%[11.5 µM]	-8%	43	22	.
CCCn1c(C)cc(C(=O)COc2ccc(-c3nnco3)cc2)c1C	1%	-22%	67*	42*	-3%
O=C(CCOc1ccccc1)Nc1ccccc1	-9%	2%	41	27*	-9%
Cc1nc(-c2ccccc2)nc2[nH]ccc(=O)c12	-2%	-9%	45	34*	3%
CC(=O)c1cccc(NC(=O)c2ccoc2C)c1	-5%	-2%	25	7	-6%
COc1ccc(N2C(=O)CC(SCCc3nc4ccccc4[nH]3)C2=O)cc1 (centres undefined)	1%	-4%	-19	-3	6%
C/C(=N/NC(=O)c1ccncc1)c1ccc(NC(=O)c2ccc(Cl)cc2Cl)cc1	-10%	.	43	63*	8%
N#C/C(=C\c1ccc(O)c(O)c1)C(N)=S	.	14µM*	.	.	.
COc1ccccc1CNc1ncnc2ccc(-c3ccoc3)cc12	.	4%	.	.	.
COc1ccc(N2C(=O)[C@@H]3[C@H](C2=O)[C@H](C(C)=O)N2c4ccccc4C=C[C@@H]32)cc1	-3%	-26%	22	3	18%
O=C(N/N=C/c1cccc(OCc2ccccc2)c1)c1cccs1	4%	-11%	75*	30*	-47%
CCOc1cc(/C=N/NC(=O)c2cccs2)cc([N+](=O)[O-])c1O	-20%	-10%	49*	45*	-5%
Cc1ccc(Nc2cc(C)nc(N3CCOCC3)n2)cc1	0%	-18%	81*	26*	-16%
COc1ccc(C(=O)N2CCN(C)C(=O)[C@@H]2C)cc1OC1CCN(C(C)=O)CC1	-3%	.	-4	-1	-1%
Cc1cccc(NCc2nc3ccccc3n2C)c1	?	-9%	85	34	-12%
CC1=NN(C(=O)c2c(Br)cnn2C)C(O)(C(F)(F)F)C1 (centres undefined)	1%	8%	-4	0	1%

Source: PubChem
